Data published in PubChem BioAssay (NCATS).
Inconclusive results are not listed. Activity calls are given as the source filed them. Unless noted, calls come from the whole dose curve; as a rule, active = well fitted cell-killing curve with a large enough effect; inconclusive = small, poorly fitted or top-dose-only effect; inactive = flat fitted curve, though single readings scatter.

What was measured:
[1] = Cell Viability - LYMP2-002 (AID 977); note: series mostly up to about 92 µM
Method in brief: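 Luminescent ATP readout (CellTiter-Glo, 30 min room temperature) after 24 h compound exposure at 37 C of a human lymphoblastoid line, 2500 cells/well. AC50 values derived by standard Hill fitting of qHTS concentration-response data.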

[2] = Cell Viability - LYMP2-006 (AID 978); note: series mostly up to about 92 µM; nearly all actives have a fitted effect of over 60% in size
Method in brief: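 Potency values are Hill-fit AC50s for decreases in intracellular ATP (CellTiter-Glo luminescence). LYMP2-006 lymphoblastoid cells, 2500 per well, were exposed to compound in complete culture medium for 24 hr at 37 C.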

[3] = Cell Viability - LYMP2-008 (AID 980); note: nearly all actives have a fitted effect of over 60% in size
Method in brief: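 LYMP2-008 lymphoblastoid cells (2500/well) plated 5 h, then treated 24 h at 37 C in complete medium. Viability read as intracellular ATP by CellTiter-Glo luminescence after 30 min at room temperature; AC50 from Hill fits.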

[4] = Cell Viability - LYMP2-010 (AID 981); note: nearly all actives have a fitted effect of over 55% in size
Method in brief: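 Human lymphoblastoid LYMP2-010 cells (2500/well) treated 24 h at 37 C in complete medium; viability read as intracellular ATP by CellTiter-Glo luminescence. AC50 from Hill fits of concentration-response data; tetraoctylammonium bromide positive control.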

[5] = Cell Viability - LYMP2-012 (AID 982);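 note: cellular ATP by luciferase luminescence where a drop means cytotoxicity; cells exposed to compound for one day before reading; nearly all actives have a fitted effect of over 55% in size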
[6] = Cell Viability - LYMP2-014 (AID 983); note: series mostly up to about 92 µM; nearly all actives have a fitted effect of over 50% in size
Method in brief: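 LYMP2-014 human lymphoblastoid cells, 2500/well, treated 24 h at 37 C in complete medium; viability by CellTiter-Glo ATP luminescence after 30 min at room temperature. AC50 from Hill fits of qHTS concentration-response; tetraoctylammonium bromide positive control.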

[7] = Cell Viability - LYMP2-016 (AID 984); note: nearly all actives have a fitted effect of over 55% in size
Method in brief: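 Cytotoxicity was scored by luminescent ATP content (CellTiter-Glo) after 24 h compound exposure at 37 C of a human lymphoblastoid line at 2500 cells/well. Concentration-response data were fitted to the Hill equation for AC50.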

[8] = Cell Viability - LYMP2-018 (AID 985);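 note: compound exposure lasted 24 hr at 37 °C; nearly all actives have a fitted effect of over 50% in size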
Method in brief: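 Human lymphoblastoid LYMP2-018 cells, 2500/well, settled 5 hr at 37 C then exposed to compound 24 hr at 37 C; intracellular ATP measured by CellTiter-Glo luminescence. AC50 from Hill-equation concentration-response fits.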

[9] = Cell Viability - LYMP2-020 (AID 986); note: series mostly up to about 92 µM; nearly all actives have a fitted effect of over 55% in size
Method in brief: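 Human lymphoblastoid LYMP2-020 cells (2500/well) preincubated 5 h at 37 C, then treated 24 h at 37 C. Viability measured as intracellular ATP by CellTiter-Glo luminescence after 30 min at room temperature; AC50 from Hill fits.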

[10] = Cell Viability - LYMP2-022 (AID 987); note: nearly all actives have a fitted effect of over 55% in size
Method in brief: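 LYMP2-022 lymphoblastoid cells (2500/well, complete medium) were treated with compounds for 24 hours at 37 C; intracellular ATP was then read by CellTiter-Glo luminescence after 30 min at room temperature. AC50 values were derived from Hill-equation fits.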

[11] = Cell Viability - LYMP2-024 (AID 988); note: nearly all actives have a fitted effect of over 60% in size
Method in brief: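 Human lymphoblastoid LYMP2-024 cells (2500/well) rested 5 hr, then treated with compound for 24 hr at 37 C in complete medium. Viability was measured as intracellular ATP by CellTiter-Glo luminescence. AC50 values came from Hill-equation fits.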

[12] = Cell Viability - LYMP2-026 (AID 989); note: nearly all actives have a fitted effect of over 50% in size
Method in brief: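 Human lymphoblastoid LYMP2-026 cells, 2500/well, exposed to compound 24 h at 37 C in complete medium. Viability as intracellular ATP by CellTiter-Glo luminescence; AC50 from Hill fits of qHTS concentration-response.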

[13] = Cell Viability - LYMP1-002 - Assay at 24 hr (AID 993)
Method in brief: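 Human lymphoblastoid LYMP1-002 cells (2500/well) treated 24 h at 37 °C; viability as intracellular ATP by CellTiter-Glo luminescence. Tetraoctylammonium bromide as positive control; AC50 from Hill-equation fits of qHTS concentration-response.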

[14] = Cell Viability - LYMP1-002 - Assay at 40 hr (AID 994); note: nearly all actives have a fitted effect of over 60% in size
Method in brief: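 LYMP1-002 human lymphoblastoid cells (2500/well, complete medium) were treated with compounds for 40 hr at 37 C. Intracellular ATP was measured by CellTiter-Glo luminescence, and AC50 values came from Hill-equation fits of concentration-response data; tetraoctylammonium bromide was the positive control.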

[15] = qHTS Assay for Identification of Small Molecule Inducers of Hypoxia Response (AID 2120; active = well fitted curve in the direction sought with a large enough effect in the signal ratio, with a control signal flat, not every such curve was filed as active; the % refers to the signal ratio)
Method in brief: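 HRE-bla ME-180 cells in Opti-MEM with 0.5% dialyzed FBS, pre-plated 4-5 h, then compound titration for 17 h at 37 degrees Celsius. CCF4 loaded 2.5 h at room temperature; 460/530 nm ratio gave %Activity and AC50 for induction.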

[16] = biological target: Estrogen receptor (Homo sapiens) (UniProt P03372); experiment: qHTS assay for small molecule antagonists of estrogen receptor alpha signaling (AID 588513; active = well fitted curve in the direction sought with a large enough effect in the signal ratio, with a control signal flat, not every such curve was filed as active; the % refers to the signal ratio)
Chain of Estrogen receptor (Homo sapiens) (P03372 whole entry, looked up): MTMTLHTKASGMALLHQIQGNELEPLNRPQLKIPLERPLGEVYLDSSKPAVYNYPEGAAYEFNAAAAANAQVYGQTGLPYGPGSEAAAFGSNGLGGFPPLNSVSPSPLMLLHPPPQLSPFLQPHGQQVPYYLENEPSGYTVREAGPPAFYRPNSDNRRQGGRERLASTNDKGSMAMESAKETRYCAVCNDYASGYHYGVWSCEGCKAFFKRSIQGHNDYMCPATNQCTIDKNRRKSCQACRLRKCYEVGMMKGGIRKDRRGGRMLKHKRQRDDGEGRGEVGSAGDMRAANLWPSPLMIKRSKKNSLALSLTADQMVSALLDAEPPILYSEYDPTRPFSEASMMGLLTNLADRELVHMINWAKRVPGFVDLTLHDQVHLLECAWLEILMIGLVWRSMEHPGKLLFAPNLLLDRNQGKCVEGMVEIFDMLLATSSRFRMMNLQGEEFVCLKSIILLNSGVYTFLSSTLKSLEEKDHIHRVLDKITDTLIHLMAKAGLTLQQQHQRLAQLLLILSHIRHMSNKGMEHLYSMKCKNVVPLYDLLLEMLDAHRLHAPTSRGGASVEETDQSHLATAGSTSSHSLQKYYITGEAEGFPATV
Method in brief: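 Antagonist mode: inhibition of 0.5 nM 17-beta-estradiol-driven beta-lactamase reporter in HEK 293 ER-alpha-UAS-bla cells, 18 h at 37C, CCF4 readout after 2 h at RT. Normalised to estradiol and DMSO; titration fitted to Hill.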

[17] = biological target: Estrogen receptor (Homo sapiens) (UniProt P03372); experiment: qHTS assay for small molecule agonists of estrogen receptor alpha signaling (AID 588514; calls by dose curve; note: nearly all actives have a fitted effect of over 70% in size)
Method in brief: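 ER-alpha-UAS-bla GripTite HEK293 cells, 5000/well in 2% charcoal/dextran-stripped FBS medium, treated with compound titrations 18 h at 37 C. CCF4 beta-lactamase read by fluorescence after 2 h RT; normalised to 20 nM 17-beta-estradiol (100%) and DMSO (0%), Hill fit for EC50 and efficacy.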

[18] = biological target: Androgen receptor (Homo sapiens) (UniProt P10275); experiment: qHTS assay for small molecule antagonists of androgen receptor signaling (AID 588516; active = well fitted curve in the direction sought with a large enough effect in the signal ratio, with a control signal flat, not every such curve was filed as active; the % refers to the signal ratio)
Chain of Androgen receptor (Homo sapiens) (P10275 whole entry, looked up): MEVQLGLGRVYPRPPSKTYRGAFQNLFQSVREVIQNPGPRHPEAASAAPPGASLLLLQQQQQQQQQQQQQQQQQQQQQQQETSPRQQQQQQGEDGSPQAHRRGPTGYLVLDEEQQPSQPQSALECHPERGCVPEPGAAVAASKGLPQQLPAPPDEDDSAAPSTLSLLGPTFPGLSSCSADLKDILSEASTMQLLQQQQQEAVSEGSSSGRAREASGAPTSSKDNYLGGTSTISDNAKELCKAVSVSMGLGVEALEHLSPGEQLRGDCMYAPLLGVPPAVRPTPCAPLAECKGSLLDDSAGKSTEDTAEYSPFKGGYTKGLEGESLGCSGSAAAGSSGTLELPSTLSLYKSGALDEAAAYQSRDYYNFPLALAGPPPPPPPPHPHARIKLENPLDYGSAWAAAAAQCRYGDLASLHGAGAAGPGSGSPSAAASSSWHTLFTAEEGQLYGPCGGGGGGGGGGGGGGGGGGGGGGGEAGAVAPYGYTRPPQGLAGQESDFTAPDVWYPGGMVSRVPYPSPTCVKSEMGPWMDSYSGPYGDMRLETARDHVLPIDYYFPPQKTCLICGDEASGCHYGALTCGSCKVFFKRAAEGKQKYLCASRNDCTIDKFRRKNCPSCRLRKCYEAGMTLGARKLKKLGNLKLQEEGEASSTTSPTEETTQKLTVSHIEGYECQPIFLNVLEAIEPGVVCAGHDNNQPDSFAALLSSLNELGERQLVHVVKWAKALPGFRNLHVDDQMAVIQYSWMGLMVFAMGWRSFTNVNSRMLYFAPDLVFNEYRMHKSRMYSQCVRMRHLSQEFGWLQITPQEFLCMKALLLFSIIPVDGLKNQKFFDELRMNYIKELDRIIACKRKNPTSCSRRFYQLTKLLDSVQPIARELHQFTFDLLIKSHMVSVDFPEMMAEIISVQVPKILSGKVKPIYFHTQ
Method in brief: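 Antagonist mode: inhibition of R1881-stimulated (10 nM final) bla reporter in GeneBLAzer AR HEK 293 cells, 16 h at 37C, compounds titrated. IC50 and efficacy from Hill-equation fits of 405/460–530 nm FRET ratios.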

[19] = Cell Viability - LYMP2-007 (AID 979)
Method in brief: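 Human lymphoblastoid LYMP2-007 cells (2500/well) preincubated 5 h at 37 C, then treated 24 h at 37 C in complete medium. Viability by CellTiter-Glo ATP luminescence after 30 min at room temperature; AC50 from Hill fits.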

Measured: Potency

CC(C)c1ccccc1
not listed: [19]
inactive: all other assays above

Cc1ccc(N(C)C)cc1
not listed: [8]
inactive: all other assays above

CNC(=O)N(c1ccccc1)c1ccccc1
not listed: [14]
inactive: all other assays above

O=C1CCCCC1
not listed: [3] | [14]
inactive: all other assays above

CCOC(=O)OCC
not listed: [18]
inactive: all other assays above

OC/C(Br)=C(\Br)CO
not listed: [18]
inactive: all other assays above

COC(=O)CC#N
not listed: [18]
inactive: all other assays above

CC(=O)Nc1cccc(N)c1
not listed: [18]
inactive: all other assays above

CCC(C)(C)OC
not listed: [18]
inactive: all other assays above

Cc1ccco1
not listed: [18]
inactive: all other assays above

CCNc1cc(O)ccc1C
not listed: [18]
inactive: all other assays above

O=C(O)c1cccc(Cl)c1Cl
not listed: [18]
inactive: all other assays above

CC(N)CN (stereo not given)
not listed: [13] | [18]
inactive: all other assays above

Cc1cccc(C)c1O
not listed: [13] | [18]
inactive: all other assays above

CC(=O)c1cccc([N+](=O)[O-])c1
not listed: [18]
inactive: all other assays above

O=Cc1ccc(C(=O)O)cc1
not listed: [13] | [18]
inactive: all other assays above

CCCCCO
not listed: [18]
inactive: all other assays above

C=C(C)C(=O)OCC(C)O (stereo not given)
not listed: [18]
inactive: all other assays above

O=c1[nH][nH]c(=O)c2cc([N+](=O)[O-])ccc12
not listed: [18]
inactive: all other assays above

C=CCOC(=O)COCCC(C)C
not listed: [8] | [18]
inactive: all other assays above

CN(C)CCCCl
not listed: [18]
inactive: all other assays above

CCCCC(CC)COC(=O)CCCCC(=O)OCC(CC)CCCC (stereo not given)
not listed: [18]
inactive: all other assays above

Nc1cccc(C(F)(F)F)c1
not listed: [18]
inactive: all other assays above

CCOCCOCC
not listed: [13] | [18]
inactive: all other assays above

Nc1cc(Cl)c([N+](=O)[O-])cc1O
not listed: [18]
inactive: all other assays above

COc1ccc(N)c(C)c1
not listed: [18]
inactive: all other assays above

O=Cc1c(Cl)cccc1Cl
not listed: [18]
inactive: all other assays above

CCCCCCC=O
not listed: [8] | [18]
inactive: all other assays above

CC(=O)c1ccccc1[N+](=O)[O-]
not listed: [13] | [18]
inactive: all other assays above

Cc1ccc(C)c(N)c1
not listed: [13] | [18]
inactive: all other assays above

CC(C)=CCC/C(C)=C/C=O
not listed: [18]
inactive: all other assays above

Nc1ccc(F)cc1F
not listed: [13] | [18]
inactive: all other assays above

Cc1ccc(Cl)cc1
not listed: [18]
inactive: all other assays above

CC(=O)c1nccs1
not listed: [18]
inactive: all other assays above

C/C=C1\CC2C=CC1C2 (stereo not given)
not listed: [18]
inactive: all other assays above
